High-throughput results from PubChem BioAssay.
The list is not random: actives were taken first. Their share in the collection is about 12%.
HP1b binding inh: inhibitors of HP1-beta chromodomain binding to methylated histone tails; AlphaScreen HP1-beta / biotin-H3K9me3 peptide binding; Potency, µM (top dose mostly 114 µM), most hits filed as inhibitors; actives 0.56% (n = 390,000); AID 540317; further: nearly all actives have a fitted effect of over 70% in size
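HP1-beta protein (50 nM final) preincubated 30 min at room temperature with biotinylated H3(1-18)K9me3 peptide (50 nM) in PBS pH 7.4, 0.01% Tween-20, then compound added for 30 min. AlphaScreen streptavidin donor/nickel chelate acceptor beads (10 ug/mL final), 30 min dark, luminescence read.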
BAZ2B block: BAZ2B (human) inhibition. actives 4.4% (n = 360,000). Q9UIF8. AlphaScreen BAZ2B-H3K14Ac peptide displacement. Potency, µM (top dose mostly 114 µM), actives largely listed as inhibitors; further: nearly all actives have a fitted effect of over 60% in size
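Multi-concentration screen (max 110 uM) measuring displacement of acetylated histone H3 peptide from BAZ2B by AlphaScreen, using 50 nM protein, 50 nM peptide and 10 ug/mL streptavidin donor plus Ni-chelate acceptor beads.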
L3MBTL1 block: inhibitors of human L3MBTL1; Q9Y468; AlphaScreen L3MBTL1–H3K9me1 peptide binding; Potency, µM (highest dose often 57.1 µM), actives largely listed as inhibitors; actives 0.66% (n = 230,000); further: nearly all actives have a fitted effect of over 60% in size
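AlphaScreen proximity signal between nickel-chelate acceptor and streptavidin donor beads (final 10 ug/mL) reports binding of 50 nM L3MBTL1 to 75 nM biotin-H3 K9me1 peptide; complex incubated with compounds 30 min at room temperature; cefsulodin titration as control.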
JMJD2A Tudor: inhibitors of human JMJD2A Tudor domain; O75164; AlphaScreen JMJD2A-Tudor / H3K4me3 peptide binding; Potency, µM (titrated, usually from 114 µM), actives largely listed as inhibitors; actives 4.4% (n = 390,000); AID 504339; further: nearly all actives have a fitted effect of over 50% in size
G9a inh: blocks human histone lysine methyltransferase G9a; AID 504332; actives 8.8% (n = 350,000); Q96KQ7; Potency, µM (highest dose often 102 µM), usual class: inhibitors; G9a H3K9 monomethylation, AlphaScreen, 2 h; further: nearly all actives have a fitted effect of over 75% in size
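Methyltransferase reactions run at room temperature for 2 h (20 nM enzyme, 500 nM biotin-H3K9 peptide, 20 uM SAM) after a 15 min compound preincubation; product detected by AlphaScreen beads and anti-H3K9me1 antibody.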
Sfp PPTase inh: blocks B. subtilis Sfp PPTase activity. Q9F4F7. Biochemical Sfp PPTase activity, qHTS. Potency, µM, most hits filed as inhibitors. actives 3.5% (n = 310,000). AID 1490;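 further: the enzyme is Sfp with the accession as filed and its product quenches rhodamine fluorescence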
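After 15 min at room temperature with compound, 15 nM Sfp received 5 uM rhodamine-CoA plus 12.5 uM BHQ-2-ybbR (50 mM Hepes pH 7.6, 10 mM MgCl2). Rate came from the fluorescence difference over 30 min, ex 525/em 598 nm.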
Each line names hits and unclear results; the compound was inactive in the other large screens. The call rests on the fitted dose curve; in most records, active means well fitted curve in the direction sought with a large enough effect; inconclusive means small, poorly fitted or top-dose-only effect, or another doubt; inactive means no such curve, though single readings can be large; an effect the other way counts as inactive or inconclusive.

Cc1ccc(S(=O)(=O)N2CCN(c3nc(-c4cccs4)nc4ncccc34)CC2)cc1	none (no result: BAZ2B block, L3MBTL1 block, G9a inh, Sfp PPTase inh)
Cc1onc(-c2ccccc2Cl)c1C(=O)Nc1ccc(-n2nncc2C(C)(C)C)cc1	none
CCOC(=O)N1CCC(NC(=O)c2ccc3c(c2)N(C)CCS3)CC1	JMJD2A Tudor inconclusive, G9a inh inconclusive, Sfp PPTase inh 25µM
COc1ccc2nc(NC(=O)CSCc3c(C)noc3C)sc2c1	G9a inh inconclusive (no result: Sfp PPTase inh)
CC(C)C(=O)Nc1ccc(C(=O)Nc2ccc(Br)cc2F)cc1	none (no result: BAZ2B block, L3MBTL1 block)
CCOc1ccc(OCCC(=O)OCC(=O)Nc2cc(OCC)c(N3CCOCC3)cc2OCC)cc1	HP1b binding inh inconclusive, BAZ2B block inconclusive, JMJD2A Tudor inconclusive, G9a inh 35.5µM (no result: Sfp PPTase inh)
COc1ccc(CCc2c[nH]c(=O)c3cncnc23)cc1OC	none (no result: BAZ2B block, L3MBTL1 block, G9a inh, Sfp PPTase inh)
CCOc1ccc(C(C(=O)NC2CCCC2)N(CCCO)C(=O)c2ccc(-c3ccccc3)[nH]2)cc1 (stereo not drawn)	BAZ2B block inconclusive, JMJD2A Tudor inconclusive, G9a inh 50µM
Cn1c(CNC(=O)CSc2n[nH]c(-c3ccccc3Cl)n2)nc2ccccc21	G9a inh 28µM (no result: L3MBTL1 block, Sfp PPTase inh)
Cc1nc(SCC(=O)Nc2cc(C(N)=O)cc(C(N)=O)c2)c2c(C)c(C)sc2n1	BAZ2B block inconclusive, JMJD2A Tudor inconclusive, G9a inh 45µM (no result: L3MBTL1 block)
CN1CCN(c2ncc3nc(CCc4ccccc4)c(=O)n(Cc4cccs4)c3n2)CC1	Sfp PPTase inh 28µM (no result: HP1b binding inh, BAZ2B block, L3MBTL1 block, JMJD2A Tudor)
CCC(=O)N(Cc1cc(=O)[nH]c2ccccc12)c1ccccc1	JMJD2A Tudor inconclusive (no result: G9a inh)
Cc1cc(C)c(OCCCNC2CCCC2)c(Br)c1	BAZ2B block inconclusive, JMJD2A Tudor 79µM (no result: G9a inh)
N#Cc1nc(-c2ccc(OCc3ccccc3Cl)cc2)oc1N1CCC(C(N)=O)CC1	none (no result: BAZ2B block, L3MBTL1 block, G9a inh, Sfp PPTase inh)
COc1cc(/C=C/C(=O)c2ccc3c(c2)OCO3)cc(Cl)c1O	HP1b binding inh inconclusive, BAZ2B block inconclusive, JMJD2A Tudor inconclusive, G9a inh 45µM (no result: L3MBTL1 block)
COc1ccccc1N1CCN(C(=O)Cn2ncc3ccsc3c2=O)CC1	none (no result: L3MBTL1 block, Sfp PPTase inh)
O=C(O)CCC/C=C\C[C@@H]1[C@@H](CC[C@@H](O)CCc2ccccc2)[C@H](O)C[C@@H]1O	none (no result: HP1b binding inh, BAZ2B block, L3MBTL1 block, JMJD2A Tudor, G9a inh)
CC(C)(C)c1nc2ccc(NS(=O)(=O)c3ccc(F)c(F)c3F)cc2[nH]1	G9a inh 32µM (no result: L3MBTL1 block)
C/C=C/c1ccc(OCC(=O)O)c(OC)c1	none
Cn1c(CN2CCCC2)nc2cc(NS(=O)(=O)c3ccccc3)ccc21	none
Cc1c(-c2ccc(Br)cc2)[n+](=O)c2c(n1[O-])CCCCC2	none (no result: G9a inh)
COc1cccc(Nc2nc(-c3ccc(O)cc3)cs2)c1	BAZ2B block inconclusive, JMJD2A Tudor inconclusive, G9a inh 50.1µM
O=C(N/N=C/c1cc(O)ccc1Br)c1cccnc1	BAZ2B block 7.1µM, L3MBTL1 block inconclusive, JMJD2A Tudor 45µM (no result: G9a inh)
CCCCCCCCC[n+]1cccc2c3ccccc3ccc21	none (no result: G9a inh)
CC(=O)N1c2ccc(S(=O)(=O)NCc3ccc(Cl)cc3)cc2CC1C (stereo not drawn)	none (no result: L3MBTL1 block, Sfp PPTase inh)
CCNc1ccc2noc3c2c1C(=O)c1ccccc1-3	HP1b binding inh inconclusive, BAZ2B block 31.6µM, L3MBTL1 block inconclusive, JMJD2A Tudor inconclusive, G9a inh inconclusive
